According to PubChem BioAssay AID1159580 (chemical genetic matrix, 2015):
“And” between values parts separate entries of the source, which are not always exact repeats. Identical values can stand only once. About 2,000 (36%) of roughly 5,500 compounds were called active. Not shown: some 18% with an inconclusive outcome. Rule as the data show it: active = normalized growth mostly below about 0.91 (no sharp cut-off); inconclusive = no clear call, values can overlap the other calls; inactive = mostly above about 0.92. Some of the results follow.

Assay: chemical genetic growth profiling, strain panel (AID 1159580);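 also: tested at 20 µM; growth read once vehicle control cultures reached saturation at 30 °C; 1 = growth at the plate median or of vehicle wells; lower values mean less growth of the strain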
Conditions: growth OD

Measured: normalized growth

CC(=O)O[C@@H]1CC[C@@]2(C)C(C[C@@H](OC(C)=O)[C@@]3(C)C4=CC(=O)O[C@@H](c5ccoc5)[C@]4(C)CCC23)C1(C)C (stereo partly drawn)
inactive: S. cerevisiae deletion strains, locus YBR021W, strain FUR4, hits give low values 1.01 | S. cerevisiae deletion strains, locus YBR229C, strain ROT2, hits give low values 1.01 | S. cerevisiae deletion strains, locus YCL029C, strain bik1, hits give low values 0.99 | S. cerevisiae deletion strains, locus YDL035C, strain GPR1, hits give low values 1.03 | S. cerevisiae deletion strains, locus YDL074C, strain BRE1, hits give low values 1 | S. cerevisiae deletion strains, locus YDL101C, strain DUN1, hits give low values 1.01 | S. cerevisiae deletion strains, locus YDL134C, strain PPH21, hits give low values 1.01 | S. cerevisiae deletion strains, locus YDL185W, strain tfp1, hits give low values 0.996 | S. cerevisiae deletion strains, locus YDL192W, strain arf1, hits give low values 1 | S. cerevisiae deletion strains, locus YDR101C, strain arx1, hits give low values 1 | S. cerevisiae deletion strains, locus YDR162C, strain NBP2, hits give low values 1.02 | S. cerevisiae deletion strains, locus YDR318W, strain mcm21, hits give low values 1 | S. cerevisiae deletion strains, locus YDR388W, hits give low values 1 | S. cerevisiae deletion strains, locus YDR502C, strain sam2, hits give low values 0.983 | S. cerevisiae deletion strains, locus YEL061C, strain CIN8, hits give low values 1.02 | S. cerevisiae deletion strains, locus YER110C, hits give low values 1 | S. cerevisiae deletion strains, locus YER155C, strain BEM2, hits give low values 1.02 | S. cerevisiae deletion strains, locus YER167W, strain BCK2, hits give low values 1.02 | S. cerevisiae deletion strains, locus YGL078C, strain dbp3, hits give low values 0.994 | S. cerevisiae deletion strains, locus YGL086W, strain mad1, hits give low values 1.02 | S. cerevisiae deletion strains, locus YGL248W, strain PDE1, hits give low values 0.999 | S. cerevisiae deletion strains, locus YGR135W, strain pre9, hits give low values 0.973 | S. cerevisiae deletion strains, locus YGR252W, strain gcn5, hits give low values 0.918 | S. cerevisiae deletion strains, locus YHR030C, strain SLT2, hits give low values 0.962 | S. cerevisiae deletion strains, locus YHR079C, strain IRE1 (second series), hits give low values 1 | S. cerevisiae deletion strains, locus YHR079C, strain IRE1, hits give low values 0.998 | S. cerevisiae deletion strains, locus YHR094C, strain hxt1, hits give low values 0.998 | S. cerevisiae deletion strains, locus YHR129C, strain ARP1, hits give low values 1.02 | S. cerevisiae deletion strains, locus YHR200W, strain rpn10, hits give low values 0.976 | S. cerevisiae deletion strains, locus YIL066C, strain RNR3, hits give low values 1.03 | S. cerevisiae deletion strains, locus YIL073C, strain SPO22, hits give low values 0.996 | S. cerevisiae deletion strains, locus YIL125W, strain kgd1, hits give low values 1 | S. cerevisiae deletion strains, locus YIR030C, strain dcg1, hits give low values 1 | S. cerevisiae deletion strains, locus YJL095W, strain BCK1, hits give low values 0.986 and 0.998 | S. cerevisiae deletion strains, locus YJL134W, strain LCB3, hits give low values 1.02 | S. cerevisiae deletion strains, locus YJL168C, strain set2, hits give low values 1 | S. cerevisiae deletion strains, locus YJL187C, strain SWE1 (second series), hits give low values 1 | S. cerevisiae deletion strains, locus YJR066W, strain TOR1, hits give low values 0.918 | S. cerevisiae deletion strains, locus YKL009W, strain mrt4, hits give low values 1.05 | S. cerevisiae deletion strains, locus YKL068W, hits give low values 1 | S. cerevisiae deletion strains, locus YKL085W, strain MDH1 (second series), hits give low values 1.03 | S. cerevisiae deletion strains, locus YKL085W, strain MDH1, hits give low values 1.03 | S. cerevisiae deletion strains, locus YKL190W, strain CNB1, hits give low values 1.02 | S. cerevisiae deletion strains, locus YKR001C, strain vps1, hits give low values 0.998 | S. cerevisiae deletion strains, locus YLR039C, strain RIC1, hits give low values 1.04 | S. cerevisiae deletion strains, locus YLR058C, strain SHM2, hits give low values 1.01 | S. cerevisiae deletion strains, locus YLR102C, strain apc9, hits give low values 0.998 | S. cerevisiae deletion strains, locus YLR113W, strain HOG1, hits give low values 0.981 | S. cerevisiae deletion strains, locus YLR268W, strain sec22, hits give low values 0.99 | S. cerevisiae deletion strains, locus YLR371W, strain rom2, hits give low values 1.01 | S. cerevisiae deletion strains, locus YLR418C, strain cdc73, hits give low values 0.909 | S. cerevisiae deletion strains, locus YML016C, strain PPZ1, hits give low values 1.02 | S. cerevisiae deletion strains, locus YML032C, strain rad52, hits give low values 1 | S. cerevisiae deletion strains, locus YML124C, strain tub3, hits give low values 0.999 | S. cerevisiae deletion strains, locus YMR078C, strain ctf18, hits give low values 1.01 | S. cerevisiae deletion strains, locus YMR223W, strain ubp8, hits give low values 0.988 | S. cerevisiae deletion strains, locus YMR307W, strain GAS1, hits give low values 0.953 | S. cerevisiae deletion strains, locus YNL067W, strain RPL9B, hits give low values 1 | S. cerevisiae deletion strains, locus YNL183C, strain NPR1, hits give low values 0.931 | S. cerevisiae deletion strains, locus YNL233W, strain BNI4, hits give low values 0.993 | S. cerevisiae deletion strains, locus YNL250W, strain rad50, hits give low values 0.992 | S. cerevisiae deletion strains, locus YNL271C, strain bni1, hits give low values 1 | S. cerevisiae deletion strains, locus YNL298W, strain CLA4, hits give low values 0.989 | S. cerevisiae deletion strains, locus YNL307C, strain MCK1, hits give low values 0.993 | S. cerevisiae deletion strains, locus YNR052C, strain pop2, hits give low values 0.993 | S. cerevisiae deletion strains, locus YOL006C, strain TOP1, hits give low values 0.986 | S. cerevisiae deletion strains, locus YOL012C, strain htz1 0.707 | S. cerevisiae deletion strains, locus YOL147C, strain pex11, hits give low values 1 | S. cerevisiae deletion strains, locus YOR061W, strain CKA2, hits give low values 1.02 | S. cerevisiae deletion strains, locus YOR069W, strain VPS5, hits give low values 1.02 | S. cerevisiae deletion strains, locus YOR136W, strain idh2, hits give low values 0.996 | S. cerevisiae deletion strains, locus YOR144C, strain elg1, hits give low values 1.01 | S. cerevisiae deletion strains, locus YOR184W, strain ser1, hits give low values 1.01 | S. cerevisiae deletion strains, locus YOR231W, strain MKK1, hits give low values 0.999 | S. cerevisiae deletion strains, locus YOR316C, strain cot1, hits give low values 0.999 | S. cerevisiae deletion strains, locus YPL055C, strain LGE1, hits give low values 0.997 | S. cerevisiae deletion strains, locus YPL256C, strain CLN2, hits give low values 0.973 | S. cerevisiae deletion strains, locus YPR119W, strain clb2, hits give low values 1 | S. cerevisiae deletion strains, locus YPR141C, strain kar3, hits give low values 0.993 | S. cerevisiae deletion strains, locus YPR163C, strain tif3, hits give low values 0.988 | S. cerevisiae deletion strains, locus YPR167C, strain met16, hits give low values 0.995 | S. cerevisiae deletion strains, strain wtn01, hits give low values 0.986 | S. cerevisiae strains, strain wild type, hits give low values 1.02
